Experimental data as given in PubChem BioAssay (NCI).
This is part of a sample that, as a whole, favours compounds with a hit. Of some 79,000 tested, about 15% had one in any assay. The source made the active and inactive calls. Rule as the data show it: active = growth inhibition above about 70%; inactive = the rest.

Experiment: NCI Yeast Anticancer Drug Screen. Data for the cln2 rad14 strain (AID 165);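 also: 0% = growth equal to vehicle treated cultures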
Settings: S. cerevisiae cln2 rad14 strain, at 5.0 µM (retest, dose inferred, filed as 0.5), hits give high values
How it was run: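 The screen exposed genetically defined yeast (cln2 rad14) to test compounds and scored growth inhibition relative to vehicle-treated controls.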

For c1ccc(NC2=NCCN2)nc1, which growth inhibition is on record?
Its growth inhibition is 24% (inactive).

With C[CH2][Sn]([CH2]C)([CH2]C)[O]C(=O)CO as the molecule, how does the growth inhibition read?
The growth inhibition was -11% (inactive).

Which growth inhibition does the source give for CC12CCC(O)CC1CCC1C2CCC2(C)C1CC1CC(=O)OC12 (configuration not stated) here?
Its growth inhibition is 57% (inactive).

With Nc1ccc(N=Nc2ccccc2)cc1 as the molecule, how does the growth inhibition read?
Its growth inhibition is 5% (inactive).

With C[n+]1c(/C=C/c2ccc(O)c3ncccc23)[se]c2ccccc21 as the molecule, how does the growth inhibition read?
The growth inhibition was 11% (inactive).

With COC(=O)C1=C(C)N2CCSC2(C)C(C(=O)OC)C1c1cccc(Cl)c1 (configuration not stated) as the molecule, how does the growth inhibition read?
The growth inhibition was 17% (inactive).

Which growth inhibition does the source give for O=[N+]([O-])/C=C/c1ccccc1 here?
The growth inhibition was 64% (inactive).

For CC12CCC(O)CC1CCC1C2CCC2(C)C(C(=O)CC(O)C(F)(F)F)CCC12 (configuration not stated), which growth inhibition is on record?
Its growth inhibition is -7% (inactive).

Which growth inhibition does the source give for CC(C)NCC(O)c1ccc(O)c(O)c1.[Pt].c1ccc([PH+](c2ccccc2)c2ccccc2)cc1.c1ccc([PH+](c2ccccc2)c2ccccc2)cc1 here?
The growth inhibition was 11% (inactive).

Which growth inhibition does the source give for CCOC(=O)/C(=C\c1ccc(C(=O)OC)cc1)[Se]c1ccccc1 here?
Its growth inhibition is 3% (inactive).

With CC/C(=C/c1ccc2c(c1)OCO2)[N+](=O)[O-] as the molecule, how does the growth inhibition read?
The growth inhibition was 28% (inactive).

Which growth inhibition does the source give for CCOC(=O)C1=C(C)NC(=O)NC1c1ccc(N(CCCl)CCCl)cc1Cl (configuration not stated) here?
The growth inhibition was -8% (inactive).

For S=C(S)N1CCOCC1, which growth inhibition is on record?
The growth inhibition was -2% (inactive).

Which growth inhibition does the source give for CCOC(=O)c1ccccc1N here?
The growth inhibition was 2% (inactive).

For C[n+]1c(/C=C/c2ccc(O)c(O)c2)[se]c2ccccc21, which growth inhibition is on record?
The growth inhibition was 19% (inactive).

With CS(=O)(=O)[O-].CS(=O)(=O)[O-].NC1CCCCC1N.[Pt+4] (configuration not stated) as the molecule, how does the growth inhibition read?
The growth inhibition was 100% (active).

For COc1ccc2c(c1O)-c1cccc3c1[C@@H](C2)N(CCCl)CC3, which growth inhibition is on record?
The growth inhibition was 13% (inactive).
